Experimental findings from PubChem BioAssay (NCATS) are described below.

The target of experiment [1] is Lysosomal acid glucosylceramidase (Homo sapiens) (UniProt P04062). Kind of experiment: Glucocerebrosidase-p2 (AID 348; in the data active means potency below about 10 µM; further: potency means the concentration at half of the fitted maximal effect). To be noted: purified GBA, blue fluorogenic substrate, 40 min. In short, it runs like this: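 Normal human glucocerebrosidase (0.2 nM) with blue fluorogenic substrate (80 uM final) in citrate/phosphate pH 5.9 with 10mM sodium taurocholate, 0.01% tween-20; 40 min RT, NaOH/glycine stop; fluorescence Ex 365/Em 440; AC50 from a titration from 0.6 nM upwards.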
Chain of Lysosomal acid glucosylceramidase (Homo sapiens) (P04062 whole entry, looked up): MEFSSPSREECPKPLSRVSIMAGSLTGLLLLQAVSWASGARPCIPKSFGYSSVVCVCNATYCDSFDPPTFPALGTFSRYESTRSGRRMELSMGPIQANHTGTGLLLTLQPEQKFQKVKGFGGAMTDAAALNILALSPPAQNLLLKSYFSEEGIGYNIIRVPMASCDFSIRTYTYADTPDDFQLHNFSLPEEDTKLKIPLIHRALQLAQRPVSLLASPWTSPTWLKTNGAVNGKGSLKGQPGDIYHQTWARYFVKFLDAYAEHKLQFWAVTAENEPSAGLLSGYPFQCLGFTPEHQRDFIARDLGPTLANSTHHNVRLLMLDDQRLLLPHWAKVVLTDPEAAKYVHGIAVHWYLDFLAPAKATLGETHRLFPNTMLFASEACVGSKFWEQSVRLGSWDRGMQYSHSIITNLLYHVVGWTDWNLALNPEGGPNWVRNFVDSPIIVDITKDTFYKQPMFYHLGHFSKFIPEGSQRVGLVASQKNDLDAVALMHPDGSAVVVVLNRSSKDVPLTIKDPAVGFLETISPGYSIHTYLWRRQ

For experiment [2], the target named is Glucocorticoid receptor (Homo sapiens) (UniProt P04150). Kind of experiment: GR-GFP Redistribution (AID 450;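 active means compounds whose dose series gives a full or clear partial fitted curve of increased nuclear translocation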; further: potency means the concentration at half of the fitted maximal effect). The note with it: U2OS GR-GFP nuclear translocation, laser cytometry, 2 h.
Chain of Glucocorticoid receptor (Homo sapiens) (P04150 whole entry, looked up, the tested form may be a part): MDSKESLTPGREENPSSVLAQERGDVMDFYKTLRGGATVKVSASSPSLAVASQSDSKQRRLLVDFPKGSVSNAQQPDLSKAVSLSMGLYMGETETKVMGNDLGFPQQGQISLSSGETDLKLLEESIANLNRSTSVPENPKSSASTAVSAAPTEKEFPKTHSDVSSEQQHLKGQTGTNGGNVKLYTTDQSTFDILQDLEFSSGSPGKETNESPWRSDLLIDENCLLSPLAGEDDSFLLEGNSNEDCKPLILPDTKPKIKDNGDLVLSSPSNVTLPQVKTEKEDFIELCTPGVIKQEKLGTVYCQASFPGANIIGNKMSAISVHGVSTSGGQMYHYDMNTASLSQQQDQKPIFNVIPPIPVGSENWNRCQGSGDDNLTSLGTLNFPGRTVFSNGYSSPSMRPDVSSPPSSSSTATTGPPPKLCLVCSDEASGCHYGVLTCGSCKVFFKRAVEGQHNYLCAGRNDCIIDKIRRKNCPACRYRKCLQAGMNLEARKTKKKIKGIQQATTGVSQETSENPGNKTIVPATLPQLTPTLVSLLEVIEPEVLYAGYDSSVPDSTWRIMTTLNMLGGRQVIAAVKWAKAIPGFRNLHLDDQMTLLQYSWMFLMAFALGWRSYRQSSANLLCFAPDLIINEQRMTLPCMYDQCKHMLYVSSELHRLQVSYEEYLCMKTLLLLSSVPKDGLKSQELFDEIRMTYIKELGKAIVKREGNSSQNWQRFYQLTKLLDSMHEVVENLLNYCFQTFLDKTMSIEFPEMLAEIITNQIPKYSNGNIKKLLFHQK
Experiment [3] has the same target. Kind of experiment: GR-EFC Redistribution (AID 451; calls by dose curve; further: potency means the concentration at half of the fitted maximal effect). The note with it: CHO-K1 GR-EFC translocation, beta-gal luminescence, 2 h. The method in brief: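 CHO-K1 cells expressing nuclear EA and GR-ED fragments of b-gal; compounds titrated up to 46 uM final, 2 h at 37 C. GR nuclear translocation read as complemented b-gal luminescence after 1 h RT detection.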
Experiment [4] has as its target Mitogen-activated protein kinase 10 (Mus musculus) (UniProt Q61831). Kind of experiment: JNK3 AlphaScreen Assay (AID 530; active means well fitted curve in either direction with a large enough effect, not every such curve was filed as active;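 further: kinase came from lysate of stimulated human HepG2 cells; signal reports phosphorylation of biotinylated GST-cJun 1-79 at Ser73 with 10 µM ATP; on the % scale 0 is the no-effect control and ±100 the full control effect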). To be noted: JNK3 lysate, c-Jun phosphorylation; series mostly up to 57.1 µM. In short, it runs like this: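 Activity was read by AlphaScreen after JNK3-containing HepG2 lysate (cytokine pre-activated) phosphorylated biotinylated GST-cJun with 10 uM ATP at room temperature. Phospho-Ser73 cJun antibody with Protein-A acceptor beads provided detection.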
Background: Bead proximity is the source of the signal in Alpha formats.

Experiment [5] has as its target 3',5'-cyclic-AMP phosphodiesterase 4B (Homo sapiens) (UniProt Q07343). Kind of experiment: qHTS Assay for Inhibitors of PDE-IV (AID 607; active means well fitted activation curve with a large enough effect in the main read-out, with a control signal flat, not every such curve was filed as active; further: % of control where 0% means no effect). To be noted: HEK293 ACTOne CNG channel cells, membrane potential fluorescence; series mostly up to 22.9 µM. In short, it runs like this: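 ACTOne HEK293 cells carry a modified cAMP-gated CNG channel and express endogenous PDE4; plated 1000 cells/well, compounds up to 22.9 uM final. Membrane-potential dye fluorescence (ex 535/em 590) was read; parental cells received 10 uM forskolin + 100 uM RO 20-1724.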

The nature of experiment [6]: qHTS Assay for Identification of Small Molecule Agonists for Hypoxia Response Element Signaling Pathway (AID 914; active means well fitted activation curve with a large enough effect in the signal ratio, with a control signal flat, not every such curve was filed as active; the % refers to the signal ratio; further: potency means the concentration at half of the fitted maximal effect). To be noted: ME-180 HRE-bla reporter, beta-lactamase ratio, CoCl2, 17 h; activation: stronger effect = higher value. In short, it runs like this:
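Read-out: CCF4 FRET ratio of 460nm to 530nm emission (excitation 405nm) after 2.5 hours at room temperature, taken from HRE-bla ME-180 cells that had been exposed to compound and EC50 CoCl2 for 17 hours.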

The nature of experiment [7]: Counterscreen qHTS for small molecule stabilizers of the endoplasmic reticulum resident proteome: GLuc-NoTag assay (AID 1508627).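 Further: 0% = thapsigargin alone and -100% = DMSO vehicle control.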 To be noted: Gaussia luciferase NoTag secretion counterscreen, luminescence, thapsigargin 100 nM for final 4 h; series mostly up to 76.4 µM. In short, it runs like this:
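Counterscreen line: SH-SY5Y-GLuc-NoTag. Seed, 5 h; compound, 19 h; thapsigargin 100 nM, 4 h; 37C/5% CO2. Readout: secreted GLuc luminescence, coelenterazine 0.07x final, no lysis.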
In general terms: The purpose of a counterscreen is to sort out artefacts and off-target activity.

Experiment [8] addresses Cytochrome P450 1A2 (Homo sapiens) (UniProt P05177). Kind of experiment: p450-cyp1a2 (AID 410; calls by dose curve; further: potency means the concentration at half of the fitted maximal effect). The note with it: recombinant CYP1A2, luciferin-ME demethylation, luminescence; series mostly up to 57 µM. In short, it runs like this: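 O-Demethylation of luciferin 6' methyl ether by human CYP1A2 is monitored as luciferase luminescence. Substrate sits at Km (100uM); enzyme is 20nM. Values are scaled to 57 uM furafylline as maximal inhibition.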

The nature of experiment [9]: NFAT Signaling Pathway (AID 444; active means well fitted curve in either direction with a large enough effect, not every such curve was filed as active;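 further: carbachol stimulus at about its EC50 of 1 µM final; on the % scale 0 is the no-effect control and ±100 the full control effect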). The note with it: Jurkat NFAT-bla M1, carbachol, beta-lactamase ratio, 5 h; at 7.69 µM (top of the series) unless noted. In short, it runs like this:
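Jurkat cells with NFAT-driven β-lactamase reporter and co-expressed M1 receptor, stimulated with carbachol (final 1 uM, ~EC50), compound titration, 5 h at 37 °C. CCF4 loaded 1 h at RT; 460/530 nm ratio gave %activity and AC50.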

Experiment [10] can be described thus: Stat Signaling Pathway (AID 446; active means well fitted curve in either direction with a large enough effect, not every such curve was filed as active;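 further: ME-180 cervical cancer cells given 40 pM IL-6 alongside compound; SIE-controlled beta-lactamase reporter measured as 460/530 nm FRET emission ratio; on the % scale 0 is the no-effect control and ±100 the full control effect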). The note with it: ME-180 SIE beta-lactamase reporter, IL-6 stimulated, 5 h; at 7.69 µM (top of the series) unless noted. The method in brief: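 Compound effects on IL-6-induced STAT reporter activity were measured in ME-180 cells. After overnight culture, cells were co-treated with 40 pM IL-6 for 5 hrs before beta-lactamase substrate loading at room temperature.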

For experiment [11], the target named is Cytochrome P450 3A4 (Homo sapiens) (UniProt P08684). Kind of experiment: qHTS Assay for Activators of Cytochrome P450 3A4 (AID 885). Further: nearly all actives have a fitted effect of over 65% in size. To be noted: recombinant CYP3A4, Luciferin-PPXE luminescence, 60 min; series mostly up to 57.1 µM. The method in brief:
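CYP3A4 activity: Luciferin-PPXE O-dealkylation, 25uM substrate, 200mM KPO4, RT throughout. Read-out is luciferase luminescence; higher values reflect activation.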
(qHTS replaces the single test concentration by a dilution series.)

A short description of experiment [12]: qHTS Assay for Lipid Storage Modulators (AID 1519; calls by dose curve). To be noted: Drosophila S3 cells, BODIPY lipid droplet/cell ratio, laser cytometry, cells loaded with oleic acid; for activity change, negative = inhibition: at 57.5 µM (top of the series). In short, it runs like this: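 Cells seeded at 5,000 per well were treated with compounds over a concentration series and loaded with oleic acid (400 uM, as added). Lipid droplet fluorescence (488 nm excitation, 500-530 nm channel) was read by laser-scanning cytometry and normalized to 20 uM Triacsin C.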

Experiment [13] has as its target Dual specificity protein kinase CLK4 (Homo sapiens) (UniProt Q9HAZ1). Kind of experiment: qHTS Assay for Inhibitors of CDC-like Kinase 4 (Kinase-Glo Assay) (AID 1770). Further: nearly all actives have a fitted effect of over 65% in size. Further: potency means the concentration at half of the fitted maximal effect. To be noted: recombinant Clk4, Kinase-Glo ATP depletion luminescence; series mostly up to 66.7 µM. In short, it runs like this: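 Luminescent ATP-depletion read-out (Kinase-Glo) after 4.5 h room-temperature reaction of Clk4 (25 nM final) with RS peptide (100 uM) and ATP (1 uM), pH 7.5 Tris buffer with MgCl2 and DTT.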

The target is the same in experiment [14]. Kind of experiment: qHTS Assay for Inhibitors of CDC-like Kinase 4 (ADP-Glo Assay) (AID 1771). Further: nearly all actives have a fitted effect of over 70% in size. Further: potency means the concentration at half of the fitted maximal effect. The note with it: recombinant CLK4, ADP-Glo luminescence; series mostly up to 80 µM. The method in brief:
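Compounds are pin-transferred onto substrate mix (100 uM RS peptide, 1 uM ATP), then 25 nM Clk4 is added. After 1 hr at room temperature, ADP-Glo reagent runs 45 min, detection reagent 30 min, then luminescence is read.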

The target is the same in experiment [15]. Kind of experiment: qHTS Assay for Inhibitors of CDC-like Kinase 4 (ADP-FP Assay) (AID 1795). Further: nearly all actives have a fitted effect of over 60% in size. Further: potency means the concentration at half of the fitted maximal effect. To be noted: Transcreener ADP fluorescence polarization; series mostly up to 50 µM. The method in brief: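 Kinase activity was measured as ADP production using Transcreener orange tracer (4 nM) and ADP antibody (1 ug/mL) fluorescence polarization, with ADP calculated from a calibration curve. The 1 h reaction contained 6.25 nM Clk4, 1 uM ATP and 100 uM RS peptide at pH 7.5 with Mg2+.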

For experiment [16], the target named is Ubiquitin carboxyl-terminal hydrolase 1 (Homo sapiens) (UniProt O94782). Kind of experiment: Inhibitors of USP1/UAF1: Pilot qHTS (AID 504865).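 Further: rhodamine fluorescence freed from ubiquitin-rhodamine substrate followed over time; top concentration of the series differs between compounds; on the % scale 0 is the no-effect control and ±100 the full control effect; nearly all actives have a fitted effect of over 35% in size.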 The note with it: purified USP1/UAF1, Ub-rhodamine cleavage fluorescence; series mostly up to 54.9 µM. The method in brief:
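Deubiquitinase activity followed as kinetic rhodamine fluorescence release from 150 nM Ub-Rho. 1 nM USP1/UAF1 with compound, after 15 min room-temperature preincubation, in HEPES pH 7.8 buffer containing TCEP, EDTA, BSA and Tween-20.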

Experiment [17] is described as follows: Confirmatory qHTS for small molecule stabilizers of the endoplasmic reticulum resident proteome: Secreted ER Calcium Modulated Protein (SERCaMP) assay (AID 1508628). Further: nearly all actives have a fitted effect of over 40% in size. Further: potency means the concentration at half of the fitted maximal effect. To be noted: SERCaMP secreted luciferase ER calcium/proteostasis reporter; series mostly up to 76.3 µM. The method in brief:
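Reporter secretion upon ER calcium depletion (100 nM thapsigargin, 4 h, 37C) is measured as medium luminescence with coelenterazine, after 16 h compound pretreatment of SH-SY5Y-GLuc-SERCaMP cells; primary at three concentrations up to 38.3 uM, follow-up at 11 (up to 76.6 uM).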

For experiment [18], the target named is Cytochrome P450 3A4 (Homo sapiens) (UniProt P08684). Kind of experiment: qHTS Assay for Inhibitors and Substrates of Cytochrome P450 3A4 (AID 884). Further: potency means the concentration at half of the fitted maximal effect; nearly all actives have a fitted effect of over 50% in size. To be noted: recombinant CYP3A4, Luciferin-PPXE luminescence; series mostly up to 57.1 µM. In short, it runs like this: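 Luminescent readout of luciferin produced by CYP3A4 (20 nM) dealkylation of Luciferin-PPXE, 25 uM (its KM). NADPH-driven reaction ran 60 min at RT after 10 min compound preincubation; data scaled to 57 uM ketoconazole as 100% inhibition.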
Chain of Cytochrome P450 3A4 (Homo sapiens) (P08684 whole entry, looked up): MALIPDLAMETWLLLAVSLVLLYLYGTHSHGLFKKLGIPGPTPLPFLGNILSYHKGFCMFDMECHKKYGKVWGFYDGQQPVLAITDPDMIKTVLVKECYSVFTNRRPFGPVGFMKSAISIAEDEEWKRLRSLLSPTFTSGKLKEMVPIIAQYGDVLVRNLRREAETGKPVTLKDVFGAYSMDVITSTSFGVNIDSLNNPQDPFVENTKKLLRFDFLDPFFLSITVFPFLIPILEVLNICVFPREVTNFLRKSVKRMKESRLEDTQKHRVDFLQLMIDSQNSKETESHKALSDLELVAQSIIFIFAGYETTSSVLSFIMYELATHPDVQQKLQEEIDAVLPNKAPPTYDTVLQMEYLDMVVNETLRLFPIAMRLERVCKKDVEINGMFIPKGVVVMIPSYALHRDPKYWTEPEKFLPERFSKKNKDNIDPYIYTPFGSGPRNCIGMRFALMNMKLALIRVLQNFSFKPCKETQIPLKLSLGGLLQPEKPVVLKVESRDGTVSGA

Experiment [19] is described as follows: Cell Viability qHTS for small molecule stabilizers of the endoplasmic reticulum resident proteome (AID 1508629).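 Further: human SH-SY5Y neuroblastoma cells carrying the GLuc-SERCaMP reporter; compound exposure about 46 h in total before the viability read; on the % scale 0 is the no-effect control and ±100 the full control effect.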 The note with it: cell viability counter-screen, 100 nM thapsigargin for final 4 h.
The nature of experiment [20]: AP1 Signaling Pathway (AID 357; active means well fitted curve in either direction with a large enough effect, not every such curve was filed as active). The note with it: ME-180 (cervical carcinoma) AP-1-bla reporter, EGF-induced, beta-lactamase ratio, 5 h; at 7.69 µM (top of the series) unless noted. In short, it runs like this:
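Titration-series screen for positive or negative modulators of EC50 EGF-induced signaling in ME-180 cells carrying an AP-1-driven beta-lactamase reporter. After 5 hours at 37 degrees Celsius, CCF4 460nm/530nm emission ratio gave %Activity; AC50 values derived.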

[21] abbreviates: measured here: cell count channel max response.
Setting [22] is: measured here: lipid channel max response.

Records with an inconclusive call do not appear. The source made the active and inactive calls. Unless noted, the call rests on the fitted dose curve; in most records, active means well fitted curve in the direction sought with a large enough effect; inconclusive means small, poorly fitted or top-dose-only effect, or another doubt; inactive means no such curve, though single readings can be large; an effect the other way counts as inactive or inconclusive. Bounds are passed on as bounds.

Chain of Ubiquitin carboxyl-terminal hydrolase 1 (Homo sapiens) (O94782 whole entry, looked up): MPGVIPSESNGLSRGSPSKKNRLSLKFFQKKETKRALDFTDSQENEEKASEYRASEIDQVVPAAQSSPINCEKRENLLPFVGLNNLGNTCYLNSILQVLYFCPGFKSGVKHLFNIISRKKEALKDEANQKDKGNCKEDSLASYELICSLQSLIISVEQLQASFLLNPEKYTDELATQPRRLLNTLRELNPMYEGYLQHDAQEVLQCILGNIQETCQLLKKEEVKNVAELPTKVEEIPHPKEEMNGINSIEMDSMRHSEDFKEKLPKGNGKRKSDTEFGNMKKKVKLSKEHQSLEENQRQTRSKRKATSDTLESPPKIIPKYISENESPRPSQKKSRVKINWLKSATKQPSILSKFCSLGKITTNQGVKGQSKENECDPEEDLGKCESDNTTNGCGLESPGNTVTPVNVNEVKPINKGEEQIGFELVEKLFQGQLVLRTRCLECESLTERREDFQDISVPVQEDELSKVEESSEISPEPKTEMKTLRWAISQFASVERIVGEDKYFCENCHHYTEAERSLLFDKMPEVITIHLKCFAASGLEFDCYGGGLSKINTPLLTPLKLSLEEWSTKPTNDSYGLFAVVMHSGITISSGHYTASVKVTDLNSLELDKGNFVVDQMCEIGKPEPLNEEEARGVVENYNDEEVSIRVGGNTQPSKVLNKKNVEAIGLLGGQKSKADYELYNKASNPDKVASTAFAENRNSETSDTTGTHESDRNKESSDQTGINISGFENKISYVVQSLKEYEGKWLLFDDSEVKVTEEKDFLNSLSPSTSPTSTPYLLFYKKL
Chain of Dual specificity protein kinase CLK4 (Homo sapiens) (Q9HAZ1 whole entry, looked up): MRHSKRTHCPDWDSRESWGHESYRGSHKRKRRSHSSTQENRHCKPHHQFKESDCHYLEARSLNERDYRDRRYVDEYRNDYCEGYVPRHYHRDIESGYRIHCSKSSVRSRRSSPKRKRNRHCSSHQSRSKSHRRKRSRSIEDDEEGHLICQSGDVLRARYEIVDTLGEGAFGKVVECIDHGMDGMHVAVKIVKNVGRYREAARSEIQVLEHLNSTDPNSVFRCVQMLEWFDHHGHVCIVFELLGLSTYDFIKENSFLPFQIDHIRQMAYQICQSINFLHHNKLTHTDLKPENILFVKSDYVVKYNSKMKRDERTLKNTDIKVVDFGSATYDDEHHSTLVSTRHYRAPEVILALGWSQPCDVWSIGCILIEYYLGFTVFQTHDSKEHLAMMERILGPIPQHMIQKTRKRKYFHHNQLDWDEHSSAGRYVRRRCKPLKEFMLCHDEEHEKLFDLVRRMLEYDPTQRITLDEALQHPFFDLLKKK
Chain of 3',5'-cyclic-AMP phosphodiesterase 4B (Homo sapiens) (Q07343 whole entry, looked up): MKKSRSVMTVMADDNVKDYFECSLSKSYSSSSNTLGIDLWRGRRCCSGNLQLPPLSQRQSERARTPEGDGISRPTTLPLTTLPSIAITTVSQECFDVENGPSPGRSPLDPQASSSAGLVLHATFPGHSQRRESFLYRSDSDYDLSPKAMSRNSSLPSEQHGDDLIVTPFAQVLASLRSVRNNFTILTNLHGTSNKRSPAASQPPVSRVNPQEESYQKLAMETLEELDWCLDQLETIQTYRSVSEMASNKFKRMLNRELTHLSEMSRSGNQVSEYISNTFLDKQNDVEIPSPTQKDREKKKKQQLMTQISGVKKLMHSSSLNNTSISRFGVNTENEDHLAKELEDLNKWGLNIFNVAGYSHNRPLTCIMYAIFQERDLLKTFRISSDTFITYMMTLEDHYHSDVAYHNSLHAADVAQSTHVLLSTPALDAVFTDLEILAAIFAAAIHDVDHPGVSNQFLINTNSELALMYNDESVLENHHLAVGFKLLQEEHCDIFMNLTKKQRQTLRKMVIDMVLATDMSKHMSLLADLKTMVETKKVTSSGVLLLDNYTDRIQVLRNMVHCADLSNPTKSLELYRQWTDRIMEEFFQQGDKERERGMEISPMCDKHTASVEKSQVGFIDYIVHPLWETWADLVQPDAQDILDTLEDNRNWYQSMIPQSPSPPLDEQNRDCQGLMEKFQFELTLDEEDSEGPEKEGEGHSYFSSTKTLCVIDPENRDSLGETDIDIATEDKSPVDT
Chain of Cytochrome P450 1A2 (Homo sapiens) (P05177 whole entry, looked up): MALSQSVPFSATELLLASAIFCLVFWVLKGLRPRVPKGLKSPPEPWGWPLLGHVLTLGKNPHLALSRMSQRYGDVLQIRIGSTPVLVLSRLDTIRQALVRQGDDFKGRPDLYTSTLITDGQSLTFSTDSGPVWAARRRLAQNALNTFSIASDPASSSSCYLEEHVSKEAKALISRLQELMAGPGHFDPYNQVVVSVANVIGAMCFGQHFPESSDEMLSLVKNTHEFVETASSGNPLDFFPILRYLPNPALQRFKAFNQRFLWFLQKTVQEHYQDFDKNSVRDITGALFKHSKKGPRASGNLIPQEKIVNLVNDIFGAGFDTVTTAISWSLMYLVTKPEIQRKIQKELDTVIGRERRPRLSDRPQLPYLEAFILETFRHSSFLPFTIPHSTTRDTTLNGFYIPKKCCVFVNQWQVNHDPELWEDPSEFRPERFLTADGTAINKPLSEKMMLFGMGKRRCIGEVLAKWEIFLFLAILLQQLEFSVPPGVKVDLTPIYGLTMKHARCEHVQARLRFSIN

As for `COCCn1c(=O)c(-c2ccccc2)nc2cnc(N3CCNCC3)nc21`, the Potency is > 11.4 µM (inactive) in [1], > 9.22 µM (inactive) in experiment [2], > 46 µM (inactive) in experiment [3] and 3.16 µM (active) in experiment [6]. In addition, in experiment [4], the molecule was called inactive. For the same molecule, the Potency entry in [5] and in [7] was “inactive” throughout.
As to `COc1cccc(-c2ccc3ncnc(N4CCN(C)CC4)c3c2)c1`, the Potency in [1] is > 11.4 µM (inactive); in experiment [8], 3.98 µM (active); in experiment [2], > 46 µM (inactive); in [3] it was > 46 µM (inactive); in experiment [13] it was 3.55 µM (active); in [14] it was 3.98 µM (active). The results for the Potency in experiment [15] and in [17] were 2.24 µM (active) and 39.8 µM (active), respectively. Further, the values for the activity change, negative = inhibition in experiment [9] and in experiment [12] were 13% (inactive) and -0.228% (inactive), respectively. Moreover, the activity, negative = inhibition in experiment [10] is -6.09% (inactive). In experiment [4], the outcome was inactive. The Potency entry in [5], in [11] and in experiment [16] was “inactive” each time. Further, the max response in experiment [12] (setting [21]) amounted to 8.77%; in [12] (setting [22]), 10.1%.
With `COc1ccc(CNc2ncnc3ccc(-c4cccc(C#N)c4)cc23)c(OC)c1`, the Potency in [8] is 3.16 µM (active); in experiment [2], > 46 µM (inactive); in experiment [3], > 46 µM (inactive); in experiment [18] it was 1.58 µM (active); in experiment [17], 28.2 µM (active). In addition, the results for the activity change, negative = inhibition in [9] and in experiment [12] were 16.5% (inactive) and -0.414% (inactive), respectively. Besides, in experiment [10], the activity, negative = inhibition was -11.5% (inactive). Further, the call in experiment [4] was inactive. In addition, the Potency result in experiment [11], in experiment [15] and in experiment [16] was “inactive” throughout. The max response was -6.85% in experiment [12] (setting [21]) and -11.4% in experiment [12] (setting [22]).
As for `COc1ccc(-c2nc3cnc(N4CCN(C)CC4)nc3n(Cc3cccc(OC)c3)c2=O)cc1`, the Potency in [1] is > 11.4 µM (inactive); in [2] it was > 9.22 µM (inactive); in experiment [3], > 46 µM (inactive). Also, the Potency result in experiment [5], in experiment [13], in experiment [14], in [15], in experiment [16] and in experiment [17] was “inactive” each time. In experiment [12], the activity change, negative = inhibition is -2.59% (inactive). For the same molecule, the max response amounted to 8.4% in experiment [12] (setting [21]) and 2.85% in experiment [12] (setting [22]).
For the molecule `Fc1ccc(Nc2ccnc(-c3ccccc3C(F)(F)F)n2)cc1`, the Potency in [1] was > 11.4 µM (inactive); in [8] it was 2 µM (active); in [2] it was > 46 µM (inactive); in [3], > 46 µM (inactive); in [17] it was 50.1 µM (active). Besides, the activity change, negative = inhibition in experiment [9] was -6.61% (inactive). For the same molecule, in experiment [10], the activity, negative = inhibition was 3.25% (inactive). For the same molecule, the outcome in experiment [4] was inactive. Moreover, the Potency entry in experiment [5], in experiment [11], in experiment [13], in experiment [14] and in [15] was “inactive” in each case. Further, the max response in experiment [19] was -1.83% (inactive).
In the case of `O=c1c(CCc2ccccc2)nc2cnc(N3CCNCC3)nc2n1CCc1ccccc1`, the activity change, negative = inhibition in [20] was 9.43% (inactive); in [9], 27.2% (inactive); in experiment [12], 2.33% (inactive). Further, in experiment [10], the activity, negative = inhibition was 16.4% (inactive). For the same molecule, the Potency in experiment [2] was > 9.22 µM (inactive); in experiment [3] it was > 46 µM (inactive). The molecule was called inactive in experiment [4]. The max response was -7.41% in experiment [12] (setting [21]), -3.07% in experiment [12] (setting [22]) and -5.58% (inactive) in [19]. In addition, in experiment [17], the Potency entry was “inactive”.
